# Data published in PubChem BioAssay (EPA / NIEHS).
# The source made the active and inactive calls. The calls were made as follows: active = hit-call score of the fitted dose curve at least 0.9, where 1 is the maximum; inactive = score below 0.9.
# Tests used:
# [1] = CEETOX_H295R_PROG: CeeTox H295R High-throughput Steroidogenesis Assay for Progesterone (PROG) (AID 2283442); conditions: actives raise or lower the signal;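 as to AC50: human H295R adrenal cells primed with 10 µM forskolin before dosing; progesterone secreted into medium by H295R cells measured by HPLC-MS/MS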
# Procedure, shortened: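 Steps: seed H295R cells and let them adhere overnight; prime 48 h with 10 uM forskolin; dose with compound in DMSO at 0.1% final for 48 h; extract medium steroids with MTBE; measure progesterone by LC-MS/MS. MTT viability was run in the same wells.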
# [2] = read-out: Tumor necrosis factor receptor superfamily member 6 (Homo sapiens) (UniProt P25445); experiment: LTEA_HepaRG_FAS: Life Technologies and Expression Analysis (LTEA) Assay for Fas cell surface death receptor (FAS) using HepaRG (AID 2283447); conditions: mRNA level, 48 h; actives raise or lower the signal
# Procedure, shortened: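 Differentiated human HepaRG cells, pre-cultured 48 h, were exposed in duplicate for 48 h to 8-point half-log concentrations (top 100 uM, 0.5% DMSO) in serum-free induction medium; FAS mRNA measured by qRT-PCR, normalized to ACTB/GAPDH/POLR2A, bidirectional fit versus DMSO.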
# [3] = read-out: Cyclin D2 (CCND2), CCND2 (gene 894); experiment: LTEA_HepaRG_CCND2: Life Technologies and Expression Analysis (LTEA) Assay for Cyclin D2 (CCND2) using HepaRG (AID 2283449); conditions: mRNA level, 48 h; actives raise or lower the signal;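 also: CCND2 transcript measured by TaqMan qRT-PCR and normalised to three housekeeping genes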
# Procedure, shortened: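 In this HepaRG study, an eight-point concentration series (max 100 uM, 0.5% DMSO) is applied for 48 h. CCND2 mRNA change is derived by qRT-PCR normalised to ACTB, GAPDH and POLR2A.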
# [4] = read-out: Cyclin Dependent Kinase Inhibitor 1A (CDKN1A), CDKN1A (gene 1026); experiment: LTEA_HepaRG_CDKN1A: Life Technologies and Expression Analysis (LTEA) Assay for Cyclin Dependent Kinase Inhibitor 1A (CDKN1A) using HepaRG (AID 2283450); conditions: mRNA level, 48 h; actives raise or lower the signal
# Procedure, shortened: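 Read-out is CDKN1A mRNA by TaqMan qRT-PCR, normalized to three housekeeping genes and fitted in both directions against the DMSO baseline. Human HepaRG cells were treated 48 h with test chemicals up to 100 uM in half-log steps, 0.5% DMSO.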
# [5] = read-out: catalase (CAT), CAT (gene 847); experiment: LTEA_HepaRG_CAT: Life Technologies and Expression Analysis (LTEA) Assay for catalase (CAT) using HepaRG (AID 2283452); conditions: mRNA level, 48 h; actives raise or lower the signal;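 as to AC50: TaqMan qRT-PCR signal normalized to ACTB GAPDH and POLR2A housekeeping genes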
# Procedure, shortened: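 Differentiated HepaRG cells in serum-free induction medium were dosed 48 h in duplicate, eight half-log concentrations from 100 uM in 0.5% DMSO. Transcript measured by TaqMan qRT-PCR, normalised to ACTB/GAPDH/POLR2A, fitted bidirectionally against DMSO.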
# [6] = read-out: flavin-containing dimethylaniline monooxygenases 3 (FMO3), FMO3 (gene 2328); experiment: LTEA_HepaRG_FMO3: Life Technologies and Expression Analysis (LTEA) Assay for flavin-containing dimethylaniline monooxygenases 3 (FMO3) using HepaRG (AID 2283453); conditions: mRNA level, 48 h; actives raise or lower the signal;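 as to AC50: FMO3 transcript by TaqMan qRT-PCR normalized to ACTB GAPDH and POLR2A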
# Procedure, shortened: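 FMO3 transcript quantified by TaqMan qRT-PCR against three housekeeping genes after 48 h chemical exposure of HepaRG cells. Eight-point half-log series, top 100 uM, 0.5% DMSO vehicle; phenobarbital 1mM induction control; up- or down-regulation fitted.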
# [7] = read-out: Cytochrome P450 (CYP1A1), CYP1A1 (gene 1543); experiment: LTEA_HepaRG_CYP1A1: Life Technologies and Expression Analysis (LTEA) Assay for Cytochrome P450 (CYP1A1) using HepaRG (AID 2283454); conditions: mRNA level, 48 h; actives raise or lower the signal
# Procedure, shortened: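 HepaRG, 48 h post-plating switched to serum-free induction medium; 8-pt conc-response (top 100 uM, half-log, 0.5% DMSO), duplicates, 48 h. Lysis in RLT, TaqMan qRT-PCR for CYP1A1; gain or loss vs DMSO.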
# [8] = read-out: CFLAR gene, CFLAR (gene 8837); experiment: LTEA_HepaRG_CFLAR: Life Technologies and Expression Analysis (LTEA) Assay for CFLAR gene using HepaRG (AID 2283455); conditions: mRNA level, 48 h; actives raise or lower the signal
# Procedure, shortened: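 Gain- or loss-of-signal changes in CFLAR transcript were fitted bidirectionally relative to 0.5% DMSO. Cells (HepaRG, duplicate wells) were dosed for 48 h across eight half-log concentrations topping at 100 uM; quantitation by TaqMan qRT-PCR.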
# [9] = read-out: Forkhead box O1 (FOXO1), FOXO1 (gene 2308); experiment: LTEA_HepaRG_FOXO1: Life Technologies and Expression Analysis (LTEA) Assay for Forkhead box O1 (FOXO1) using HepaRG (AID 2283456); conditions: mRNA level, 48 h; actives raise or lower the signal
# Procedure, shortened: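 Using one lot of HepaRG hepatic cells kept in 0.5% DMSO, the team applied test chemicals in duplicate, half-log dilutions from 100 uM, for 48 h. Expression, normalised to ACTB/GAPDH/POLR2A, was compared with vehicle in either direction.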
# [10] = read-out: growth arrest and DNA damage 45 (GADD45A), GADD45A (gene 1647); experiment: LTEA_HepaRG_GADD45A: Life Technologies and Expression Analysis (LTEA) Assay for growth arrest and DNA damage 45 (GADD45A) using HepaRG (AID 2283458); conditions: mRNA level, 48 h; actives raise or lower the signal
# Procedure, shortened: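 Transcript induction or loss, quantified by TaqMan qRT-PCR against three housekeeping genes, is the read-out. HepaRG cells received chemicals for 48 h across eight half-log concentrations from 100 uM in 0.5% DMSO; gain and loss fitted relative to DMSO.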
# [11] = read-out: Forkhead box O3 (FOXO3), FOXO3 (gene 2309); experiment: LTEA_HepaRG_FOXO3: Life Technologies and Expression Analysis (LTEA) Assay for Forkhead box O3 (FOXO3) using HepaRG (AID 2283459); conditions: mRNA level, 48 h; actives raise or lower the signal
# Procedure, shortened: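 Gene-expression endpoint: FOXO3 transcript level by qRT-PCR in HepaRG cultures treated 48 h with chemicals up to 100 uM (half-log, 0.5% DMSO vehicle).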
# [12] = read-out: ABC Transporter (ABCB1), ABCB1 (gene 5243); experiment: LTEA_HepaRG_ABCB1: Life Technologies and Expression Analysis (LTEA) Assay for ABC Transporter (ABCB1) using HepaRG (AID 2283460); conditions: mRNA level, 48 h; actives raise or lower the signal
# Procedure, shortened: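 Human liver HepaRG line treated 48 h with up to 100 uM compound (eight half-log points, 0.5% DMSO); ABCB1 mRNA change fitted bidirectionally against DMSO controls.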
# [13] = read-out: growth arrest and DNA damage 45 (GADD45B), GADD45B (gene 4616); experiment: LTEA_HepaRG_GADD45B: Life Technologies and Expression Analysis (LTEA) Assay for growth arrest and DNA damage 45 (GADD45B) using HepaRG (AID 2283461); conditions: mRNA level, 48 h; actives raise or lower the signal
# Procedure, shortened: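 HepaRG, ~100,000 cells/well, 48 h plating; serum-free induction medium; cpd 100 uM top, half-log x8, 0.5% DMSO, duplicate, 48 h; lysis in RLT, RNA isolation, qRT-PCR; norm ACTB/GAPDH/POLR2A; bidirectional fit vs DMSO.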
# [14] = read-out: ABC Transporter (ABCC3), ABCC3 (gene 8714); experiment: LTEA_HepaRG_ABCC3: Life Technologies and Expression Analysis (LTEA) Assay for ABC Transporter (ABCC3) using HepaRG (AID 2283462); conditions: mRNA level, 48 h; actives raise or lower the signal
# Procedure, shortened: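 Human HepaRG, 48 h dosing, 8-pt half-log series from 100 uM, 0.5% DMSO vehicle, duplicates. ABCC3 mRNA by TaqMan qRT-PCR, housekeeping-normalized; bidirectional curve fit vs DMSO.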
# [15] = read-out: ABC Transporter (ABCB11), ABCB11 (gene 8647); experiment: LTEA_HepaRG_ABCB11: Life Technologies and Expression Analysis (LTEA) Assay for ABC Transporter (ABCB11) using HepaRG (AID 2283463); conditions: mRNA level, 48 h; actives raise or lower the signal
# Procedure, shortened: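 Using HepaRG cultures held in 0.5% DMSO, chemicals were tested at half-log dilutions from 100 uM for 48 h. Induction or suppression of ABCB11 mRNA, normalized to ACTB, GAPDH and POLR2A, was fitted bidirectionally against vehicle.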
# [16] = read-out: ABC Transporter (ABCC2), ABCC2 (gene 1244); experiment: LTEA_HepaRG_ABCC2: Life Technologies and Expression Analysis (LTEA) Assay for ABC Transporter (ABCC2) using HepaRG (AID 2283464); conditions: mRNA level, 48 h; actives raise or lower the signal
# Procedure, shortened: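 HepaRG, 48 h post-plating; serum-free induction medium; cpd 8-pt, 100 uM top, half-log, 0.5% DMSO, duplicate, 48 h. Readout: ABCC2 mRNA by qRT-PCR, norm. ACTB/GAPDH/POLR2A. Bidirectional fit vs DMSO baseline.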
# [17] = read-out: Broad substrate specificity ATP-binding cassette transporter ABCG2 (Homo sapiens) (UniProt Q9UNQ0); experiment: LTEA_HepaRG_ABCG2: Life Technologies and Expression Analysis (LTEA) Assay for ABC Transporter (ABCG2) using HepaRG (AID 2283465); conditions: mRNA level, 48 h; actives raise or lower the signal
# Procedure, shortened: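 Gene expression of ABCG2 in HepaRG liver cells is quantified by qRT-PCR following 48 h exposure across an eight-point series topping at 100 uM. Values come from bidirectional fitting relative to DMSO vehicle.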
# [18] = read-out: Cyclin D1 (CCND1), CCND1 (gene 595); experiment: LTEA_HepaRG_CCND1: Life Technologies and Expression Analysis (LTEA) Assay for Cyclin D1 (CCND1) using HepaRG (AID 2283451); conditions: mRNA level, 48 h; actives raise or lower the signal;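 as to AC50: TaqMan qRT-PCR transcript level normalised to ACTB GAPDH and POLR2A housekeeping genes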
# Procedure, shortened: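 HepaRG plated 48 h, medium switched to serum-free induction medium, chemicals added in duplicate (top 100 uM, half-log steps, 0.5% DMSO) for 48 h, cells lysed, RNA measured by TaqMan qRT-PCR.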
# [19] = CEETOX_H295R_TESTO: CeeTox H295R High-throughput Steroidogenesis Assay for Testosterone (TESTO) (AID 2283457); conditions: actives raise or lower the signal;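 also: cells exposed to chemicals for 48 h before medium collection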
# Procedure, shortened: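 H295R, passage ≤10, 48 h dosing; media extracted with MTBE → HPLC-MS/MS for testosterone; 7-pt standard curve sets LLOQ/ULOQ; bidirectional fit vs DMSO; MTT viability same wells.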
# Broad substrate specificity ATP-binding cassette transporter ABCG2 (Homo sapiens), sequence (Q9UNQ0 whole entry, looked up): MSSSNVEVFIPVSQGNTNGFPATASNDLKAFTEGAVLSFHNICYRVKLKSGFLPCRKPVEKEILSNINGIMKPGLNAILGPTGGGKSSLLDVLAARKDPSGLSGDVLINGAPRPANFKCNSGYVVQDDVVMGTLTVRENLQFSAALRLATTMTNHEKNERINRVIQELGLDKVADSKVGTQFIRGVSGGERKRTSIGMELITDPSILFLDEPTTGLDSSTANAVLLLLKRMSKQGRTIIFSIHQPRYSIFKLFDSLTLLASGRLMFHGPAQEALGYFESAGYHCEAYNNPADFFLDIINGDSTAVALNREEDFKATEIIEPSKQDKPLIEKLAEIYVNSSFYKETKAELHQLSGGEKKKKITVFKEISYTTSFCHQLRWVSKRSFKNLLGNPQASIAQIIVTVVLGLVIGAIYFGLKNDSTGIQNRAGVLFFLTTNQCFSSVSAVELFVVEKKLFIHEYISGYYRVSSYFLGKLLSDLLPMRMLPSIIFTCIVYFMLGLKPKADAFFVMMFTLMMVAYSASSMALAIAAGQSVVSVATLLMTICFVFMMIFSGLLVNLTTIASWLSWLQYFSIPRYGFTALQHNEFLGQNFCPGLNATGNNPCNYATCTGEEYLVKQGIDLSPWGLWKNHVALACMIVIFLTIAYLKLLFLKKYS
compound,measurement,setting,value
CCCCCOC(=O)COc1cc(N2C(=O)C3=C(CCCC3)C2=O)c(F)cc1Cl,outcome,[1],inactive
same,outcome,[2],inactive
same,outcome,[3],inactive
same,outcome,[4],inactive
same,outcome,[5],inactive
same,outcome,[6],inactive
same,AC50,[7],0.00329 µM (active)
same,outcome,[8],inactive
same,outcome,[9],inactive
same,outcome,[10],inactive
same,outcome,[11],inactive
same,outcome,[12],inactive
same,outcome,[13],inactive
same,outcome,[14],inactive
same,outcome,[15],inactive
same,outcome,[16],inactive
same,outcome,[17],inactive
Oc1ccc(C(c2ccc(O)cc2)C(Cl)(Cl)Cl)cc1,AC50,[1],0.848 µM (active)
same,outcome,[2],inactive
same,outcome,[3],inactive
same,outcome,[4],inactive
same,AC50,[18],89.2 µM (active)
same,AC50,[5],88.8 µM (active)
same,AC50,[6],94 µM (active)
same,outcome,[7],inactive
same,outcome,[8],inactive
same,AC50,[9],93.2 µM (active)
same,AC50,[10],90.9 µM (active)
same,AC50,[11],82.9 µM (active)
same,outcome,[12],inactive
same,AC50,[13],93.8 µM (active)
same,outcome,[14],inactive
same,AC50,[16],83.1 µM (active)
same,AC50,[17],75.4 µM (active)
CC(=O)S[C@@H]1CC2=CC(=O)CC[C@]2(C)[C@H]2CC[C@@]3(C)[C@@H](CC[C@@]34CCC(=O)O4)[C@H]12,outcome,[1],inactive
same,outcome,[2],inactive
same,outcome,[3],inactive
same,outcome,[4],inactive
same,outcome,[18],inactive
same,AC50,[5],60.7 µM (active)
same,AC50,[6],60.3 µM (active)
same,outcome,[7],inactive
same,outcome,[8],inactive
same,outcome,[9],inactive
same,AC50,[19],0.828 µM (active)
same,outcome,[10],inactive
same,outcome,[11],inactive
same,outcome,[12],inactive
same,outcome,[13],inactive
same,outcome,[14],inactive
same,AC50,[15],67 µM (active)
same,outcome,[16],inactive
same,outcome,[17],inactive
c1ccc(Nc2ccccc2)cc1,outcome,[1],inactive
same,outcome,[2],inactive
same,outcome,[4],inactive
same,outcome,[5],inactive
same,outcome,[6],inactive
same,outcome,[7],inactive
same,outcome,[8],inactive
same,outcome,[9],inactive
same,outcome,[10],inactive
same,outcome,[11],inactive
same,outcome,[12],inactive
same,outcome,[13],inactive
same,outcome,[14],inactive
same,outcome,[15],inactive
same,outcome,[16],inactive
